The values that follow come from article PMC11006913.

Changes are numbered by the printed parent chain.

Holding throughout (assay): PBM; 200 nM protein, PBS
Common to all, as to conditions: dsDNA, one strand shown

Assay [1] addresses T1, VENTX (Homo sapiens, UniProt O95231 78-163, R121Q).
T1 sequence: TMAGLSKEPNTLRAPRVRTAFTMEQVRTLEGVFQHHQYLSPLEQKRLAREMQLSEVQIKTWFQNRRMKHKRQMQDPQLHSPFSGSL

Assay [2] addresses T2, VENTX (Homo sapiens, UniProt O95231 78-163, Y115F).
T2 sequence: T1 sequence with Y38F, Q44R

In assay [3] the target is HOXA2 (Homo sapiens, UniProt O43364 129-215, R185T).
Chain of HOXA2 (Homo sapiens, UniProt O43364 129-215, R185T) (O43364 129-215 R185T): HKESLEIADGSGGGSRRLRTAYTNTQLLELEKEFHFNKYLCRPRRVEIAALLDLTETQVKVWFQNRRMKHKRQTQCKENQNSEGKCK
Assay [4] deals with ALX3 (Homo sapiens, UniProt O95076 139-225, N203Q).
Chain of ALX3 (Homo sapiens, UniProt O95076 139-225, N203Q) (O95076 139-225 N203Q): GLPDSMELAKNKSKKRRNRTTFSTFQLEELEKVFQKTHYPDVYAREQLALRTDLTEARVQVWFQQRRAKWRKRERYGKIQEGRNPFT
Assay [5] deals with T3, PAX4 (Homo sapiens, UniProt O43316 9-242, R200Q).
T3 sequence: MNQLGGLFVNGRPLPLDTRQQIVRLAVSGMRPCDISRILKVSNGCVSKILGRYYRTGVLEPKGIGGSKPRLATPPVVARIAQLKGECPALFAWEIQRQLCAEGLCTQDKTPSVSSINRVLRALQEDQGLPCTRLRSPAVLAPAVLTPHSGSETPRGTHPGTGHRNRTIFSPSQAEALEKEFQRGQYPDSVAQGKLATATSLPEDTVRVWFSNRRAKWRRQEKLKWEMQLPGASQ

The next assay concerns the target MSX2 (Homo sapiens, UniProt P35548 130-214).
For assay [6], the target named is ALX3 (Homo sapiens, UniProt O95076 139-225).
Chain of ALX3 (Homo sapiens, UniProt O95076 139-225) (O95076 139-225): as the sequence (O95076 139-225 N203Q) above, with Q65N counted along it
The target in assay [7] is ALX3 (Homo sapiens, UniProt O95076 139-225, L168V).
Chain of ALX3 (Homo sapiens, UniProt O95076 139-225, L168V) (O95076 139-225 L168V): as the sequence (O95076 139-225 N203Q) above, with L30V, Q65N counted along it
Assay [8] concerns the target ALX3 (Homo sapiens, UniProt O95076 139-225, N203S).
The target of assay [9] is T4, PAX4 (Homo sapiens, UniProt O43316 9-242, R200K).
T4 sequence: T3 sequence with Q192K

The target in assay [10] is T5, PAX4 (Homo sapiens, UniProt O43316 9-242).
T5 sequence: T3 sequence with Q192R

In assay [11] the target is HOXA2 (Homo sapiens, UniProt O43364 129-215, R185K).
Chain of HOXA2 (Homo sapiens, UniProt O43364 129-215, R185K) (O43364 129-215 R185K): as the sequence (O43364 129-215 R185T) above, with T57K counted along it
For assay [12], the target named is T6, PAX4 (Homo sapiens, UniProt O43316 9-242, F177V).
T6 sequence: T3 sequence with F169V, Q192R

Assay [13] addresses T7, PAX4 (Homo sapiens, UniProt O43316 9-242, F177Y).
T7 sequence: T3 sequence with F169Y, Q192R

Assay [14] deals with T8, PAX4 (Homo sapiens, UniProt O43316 9-242, R227W).
T8 sequence: T3 sequence with Q192R, R219W

The target in assay [15] is HOXA2 (Homo sapiens, UniProt O43364 129-215, Y150S).
Chain of HOXA2 (Homo sapiens, UniProt O43364 129-215, Y150S) (O43364 129-215 Y150S): as the sequence (O43364 129-215 R185T) above, with Y22S, T57R counted along it
A further assay has as its target HOXA4 (Homo sapiens, UniProt Q00056 201-287, W262F).
The target of assay [16] is HOXA2 (Homo sapiens, UniProt O43364 129-215).
Chain of HOXA2 (Homo sapiens, UniProt O43364 129-215) (O43364 129-215): as the sequence (O43364 129-215 R185T) above, with T57R counted along it

Chain of MSX2 (P35548 130-214): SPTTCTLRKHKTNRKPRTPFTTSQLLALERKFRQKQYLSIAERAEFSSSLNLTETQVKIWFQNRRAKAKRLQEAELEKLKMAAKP
Chain of ALX3 (Homo sapiens, UniProt O95076 139-225, N203S) (O95076 139-225 N203S): as the sequence (O95076 139-225 N203Q) above, with Q65S counted along it
Chain of HOXA4 (Q00056 201-287 W262F): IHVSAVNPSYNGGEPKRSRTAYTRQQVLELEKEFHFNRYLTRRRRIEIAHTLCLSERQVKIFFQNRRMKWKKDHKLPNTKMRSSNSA

Take GCCAATTA: the binding signal with VENTX [1] is 11.8 upbm affinity estimate (log intensity, higher = more binding, comparable within an allelic series); with VENTX [2], 11.5 upbm affinity estimate (log intensity, higher = more binding, comparable within an allelic series); in the assay with HOXA2 [3], 12.6 upbm affinity estimate (log intensity, higher = more binding, comparable within an allelic series); with ALX3 [4], 8.33 upbm affinity estimate (log intensity, higher = more binding, comparable within an allelic series); in the assay with PAX4 [5] it was 11.9 upbm affinity estimate (log intensity, higher = more binding, comparable within an allelic series); with MSX2, 14 upbm affinity estimate (log intensity, higher = more binding, comparable within an allelic series). In addition, the binding signal with ALX3 [6] is 12.6 upbm affinity estimate (log intensity, higher = more binding, comparable within an allelic series); with ALX3 [7], 10.4 upbm affinity estimate (log intensity, higher = more binding, comparable within an allelic series); with ALX3 [8], 8.5 upbm affinity estimate (log intensity, higher = more binding, comparable within an allelic series).
On to AATTAGCA, for which the binding signal with VENTX [1] was 11.7 upbm affinity estimate (log intensity, higher = more binding, comparable within an allelic series); with PAX4 [9] it was 11.6 upbm affinity estimate (log intensity, higher = more binding, comparable within an allelic series); in the assay with VENTX [2], 11.5 upbm affinity estimate (log intensity, higher = more binding, comparable within an allelic series); with PAX4 [10], 12.1 upbm affinity estimate (log intensity, higher = more binding, comparable within an allelic series); with HOXA2 [3], 12.4 upbm affinity estimate (log intensity, higher = more binding, comparable within an allelic series); in the assay with ALX3 [4], 8.31 upbm affinity estimate (log intensity, higher = more binding, comparable within an allelic series). Further, the binding signal with PAX4 [5] is 11.9 upbm affinity estimate (log intensity, higher = more binding, comparable within an allelic series); with HOXA2 [11], 13 upbm affinity estimate (log intensity, higher = more binding, comparable within an allelic series); in the assay with PAX4 [12] it was 10.5 upbm affinity estimate (log intensity, higher = more binding, comparable within an allelic series); with ALX3 [6], 12.2 upbm affinity estimate (log intensity, higher = more binding, comparable within an allelic series); with PAX4 [13] it was 10.9 upbm affinity estimate (log intensity, higher = more binding, comparable within an allelic series); with ALX3 [7] it was 9.83 upbm affinity estimate (log intensity, higher = more binding, comparable within an allelic series). Besides, the binding signal with PAX4 [14] was 10.9 upbm affinity estimate (log intensity, higher = more binding, comparable within an allelic series); in the assay with HOXA2 [15], 10.8 upbm affinity estimate (log intensity, higher = more binding, comparable within an allelic series); with HOXA4 it was 11.5 upbm affinity estimate (log intensity, higher = more binding, comparable within an allelic series); in the assay with ALX3 [8], 8.36 upbm affinity estimate (log intensity, higher = more binding, comparable within an allelic series); with HOXA2 [16], 12.1 upbm affinity estimate (log intensity, higher = more binding, comparable within an allelic series).
In the case of ATAATTGG, the binding signal in the assay with ALX3 [4] is 8.37 upbm affinity estimate (log intensity, higher = more binding, comparable within an allelic series); with PAX4 [5], 11.9 upbm affinity estimate (log intensity, higher = more binding, comparable within an allelic series); with MSX2, 14.1 upbm affinity estimate (log intensity, higher = more binding, comparable within an allelic series); with ALX3 [6], 12.6 upbm affinity estimate (log intensity, higher = more binding, comparable within an allelic series); with ALX3 [7], 10.4 upbm affinity estimate (log intensity, higher = more binding, comparable within an allelic series); with ALX3 [8] it was 8.55 upbm affinity estimate (log intensity, higher = more binding, comparable within an allelic series).
As for AATTAGTA, the binding signal with VENTX [1] was 11.7 upbm affinity estimate (log intensity, higher = more binding, comparable within an allelic series); with PAX4 [9] it was 11.7 upbm affinity estimate (log intensity, higher = more binding, comparable within an allelic series); in the assay with VENTX [2] it was 11.5 upbm affinity estimate (log intensity, higher = more binding, comparable within an allelic series); with PAX4 [10], 12.2 upbm affinity estimate (log intensity, higher = more binding, comparable within an allelic series); with ALX3 [4] it was 8.49 upbm affinity estimate (log intensity, higher = more binding, comparable within an allelic series); with PAX4 [5], 11.9 upbm affinity estimate (log intensity, higher = more binding, comparable within an allelic series). Further, the binding signal in the assay with PAX4 [12] was 10.5 upbm affinity estimate (log intensity, higher = more binding, comparable within an allelic series); in the assay with MSX2, 13.3 upbm affinity estimate (log intensity, higher = more binding, comparable within an allelic series); in the assay with ALX3 [6], 12.3 upbm affinity estimate (log intensity, higher = more binding, comparable within an allelic series); with PAX4 [13], 10.9 upbm affinity estimate (log intensity, higher = more binding, comparable within an allelic series); in the assay with ALX3 [7] it was 9.94 upbm affinity estimate (log intensity, higher = more binding, comparable within an allelic series); with PAX4 [14] it was 11 upbm affinity estimate (log intensity, higher = more binding, comparable within an allelic series). Further, the binding signal is 11.5 upbm affinity estimate (log intensity, higher = more binding, comparable within an allelic series) in the assay with HOXA4 and 8.57 upbm affinity estimate (log intensity, higher = more binding, comparable within an allelic series) in the assay with ALX3 [8].
Turning to AACTAATT, the binding signal is 8.44 upbm affinity estimate (log intensity, higher = more binding, comparable within an allelic series) with ALX3 [4]; 13.3 upbm affinity estimate (log intensity, higher = more binding, comparable within an allelic series) with MSX2; 12.4 upbm affinity estimate (log intensity, higher = more binding, comparable within an allelic series) in the assay with ALX3 [6]; 9.88 upbm affinity estimate (log intensity, higher = more binding, comparable within an allelic series) with ALX3 [7]; 8.58 upbm affinity estimate (log intensity, higher = more binding, comparable within an allelic series) with ALX3 [8].
For AATTATAA, the binding signal was 8.51 upbm affinity estimate (log intensity, higher = more binding, comparable within an allelic series) in the assay with ALX3 [4]; 13.4 upbm affinity estimate (log intensity, higher = more binding, comparable within an allelic series) with MSX2; 12.4 upbm affinity estimate (log intensity, higher = more binding, comparable within an allelic series) with ALX3 [6]; 9.95 upbm affinity estimate (log intensity, higher = more binding, comparable within an allelic series) in the assay with ALX3 [7]; 8.6 upbm affinity estimate (log intensity, higher = more binding, comparable within an allelic series) with ALX3 [8].
